# Measurements as given in PubChem BioAssay (NCATS).
# Records with an inconclusive call do not appear. Where a call stands in place of a potency, no number is given. The source made the active and inactive calls. Unless noted, calls follow the shape of the full dose curve.
# Legend:
# [1] = Primary qHTS for Huh7 cytotoxicity: counterscreen for inhibitors of MERS-S pseudotyped particle cell entry (AID 1479147)
# [2] = Primary qHTS for Vero E6 cytotoxicity: counterscreen for inhibitors of SARS-S pseudo-typed particle cell entry (AID 1479150)
# [3] = Confirmatory qHTS for activators (rescue) of SARS-CoV-2 Cytopathic Effect (CPE) (AID 1508606); also: potency is read from the fitted curve at half-maximal effect; nearly all actives have a fitted effect of over 70% in size
# [4] = Primary qHTS for inhibitors of MERS-S pseudo-typed particle cell entry (AID 1479149); also: nearly all actives have a fitted effect of over 60% in size
# [5] = Primary qHTS for inhibitors of La Crosse Virus (LACV) - induced cell death in SH-SY5Y cells (AID 1508616; active = well fitted curve in the direction sought with a large enough effect; an effect the other way counts as inactive or inconclusive;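 also: top concentration of the series differs between compounds; higher means more rescue of cells from virus-induced death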)
# Method in brief: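 Protection against LACV-induced cell death is scored in SH-SY5Y cells exposed to compounds and virus (0.01 MOI) for 6 days. Data normalized to virus-infected DMSO wells and virus-free DMSO wells.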
# [6] = Confirmatory qHTS for VERO E6 Cytotoxicity Assay: Counterscreen for SARS-CoV-2 CPE Assay (AID 1508605); also: nearly all actives have a fitted effect of over 60% in size; also: potency is read from the fitted curve at half-maximal effect
# [7] = target: Calcium and integrin-binding protein 1 (Homo sapiens) (UniProt Q99828); experiment: Primary qHTS for Identification of Calcium Integrin Binding Protein 1 (CIB1) Competitor (AID 1508620; active = well fitted curve in the direction sought with a large enough effect; an effect the other way counts as inactive or inconclusive;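 also: GST tagged CIB1 binding a fluorescein labelled alphaIIb integrin peptide tracer; top concentration of the series differs between compounds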)
# Method in brief: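 CIB1-GST (1 uM final) and compound incubated 15 min at room temperature before adding FITC-alphaIIb peptide tracer (100 nM final). Competition for binding read by fluorescence polarization (ex 480, em 540) after another 15 min at room temperature.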
# [8] = target: Calcium and integrin-binding protein 1 (Homo sapiens) (UniProt Q99828); experiment: Confirmatory qHTS for Identification of Calcium Integrin Binding Protein 1 (CIB1) Competitor (AID 1508617; active = well fitted curve in the direction sought with a large enough effect; an effect the other way counts as inactive or inconclusive; also: nearly all actives have a fitted effect of over 65% in size; also: potency is read from the fitted curve at half-maximal effect)
# Method in brief: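 Confirmatory qHTS measures displacement of a FITC-alphaIIb peptide (100 nM) from CIB1-GST (1 uM) by fluorescence polarization. Calcium-containing HEPES buffer, pH 7.4; two 15 min room-temperature incubations.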
# [9] = target: Calcium and integrin-binding protein 1 (Homo sapiens) (UniProt Q99828); experiment: Validation qHTS for Identification of Calcium Integrin Binding protein 1 (CIB1) Competitor (AID 1508618; active = well fitted curve in the direction sought with a large enough effect; an effect the other way counts as inactive or inconclusive)
# Method in brief: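 Displacement of FITC-alphaIIb peptide (100 nM) from CIB1-GST (1 uM) is monitored by polarization in quantitative HTS format; buffer carries 5 mM CaCl2 and 125 mM NaCl at pH 7.4, incubations are at room temperature.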
# Sequence of Calcium and integrin-binding protein 1 (Homo sapiens) (Q99828 whole entry, looked up): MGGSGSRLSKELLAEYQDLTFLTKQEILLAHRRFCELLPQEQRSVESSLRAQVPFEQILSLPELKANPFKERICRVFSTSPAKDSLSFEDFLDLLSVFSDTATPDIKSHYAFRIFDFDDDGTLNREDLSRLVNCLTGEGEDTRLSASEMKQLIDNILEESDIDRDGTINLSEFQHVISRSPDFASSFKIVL
smiles,measurement,setting,value
CCCS(=O)(=O)Nc1ccc(F)c(C(=O)c2c[nH]c3ncc(-c4ccc(Cl)cc4)cc23)c1F,Potency,[1],inactive
same,Potency,[2],inactive
S=C(NCc1ccc2c(c1)OCO2)N1CCN(c2ncnc3c2oc2ccccc23)CC1,Potency,[3],3.55 µM (active)
Clc1ccccc1CN1CCc2sccc2C1,Potency,[1],inactive
same,Potency,[4],inactive
same,Potency,[2],inactive
CC(C)Oc1cccnc1N(C)C1CCN(Cc2ccccc2)CC1,outcome,[5],inactive
Cn1cncc1[C@@](N)(c1ccc(Cl)cc1)c1ccc2c(c1)c(-c1cccc(Cl)c1)cc(=O)n2C,Potency,[1],inactive
same,Potency,[2],inactive
CCCN(CCC)C1CCc2ccc(O)cc2C1 (stereo unspecified),outcome,[5],inactive
CC1(N2CCC(n3c([C@@H]4CCCNC4)nc4ccccc43)CC2)CCCCCCC1,Potency,[6],inactive
same,Potency,[3],2.82 µM (active)
same,outcome,[7],inactive
C#CC(C)(CC)OC(=O)c1ccccc1C(=O)O (stereo unspecified),Potency,[1],inactive
same,Potency,[4],inactive
same,Potency,[2],inactive
O=C(c1ccc(Nc2nccc(-c3cc4ccccc4s3)n2)cc1)N1CCC(N2CCCC2)CC1,Potency,[6],10 µM (active)
same,Potency,[3],3.55 µM (active)
CCCCCCCCCCCCCCCC[N+](C)(C)C,Potency,[1],inactive
same,outcome,[5],inactive
same,Potency,[8],70.8 µM (active)
COc1cc2c(cc1OC)CC(=O)N(CCCN(C)C[C@H]1Cc3cc(OC)c(OC)cc31)CC2,Potency,[1],inactive
same,Potency,[4],inactive
same,Potency,[2],inactive
CCOP(=O)(OCC)C(C)NC(=O)N(CCCl)N=O (stereo unspecified),Potency,[1],inactive
same,Potency,[4],inactive
same,Potency,[2],inactive
same,outcome,[7],inactive
CC(C)NC(C)Cc1ccc(I)cc1 (stereo unspecified),Potency,[1],inactive
same,Potency,[2],inactive
same,outcome,[9],inactive
COc1c(C)cnc(Cn2cnc3c(Cl)nc(N)nc32)c1C,Potency,[6],inactive
Nc1ccc(C(=O)c2cc3c(ccc4ccccc43)[nH]2)cc1,Potency,[6],14.1 µM (active)
CC(=O)N[C@@H](Cc1ccc(O)cc1)C(=O)O,Potency,[1],inactive
same,Potency,[4],inactive
same,Potency,[2],inactive
C[C@@H]1CCN(C(=O)CC#N)C[C@@H]1N(C)c1ncnc2[nH]ccc12,Potency,[1],inactive
same,Potency,[4],inactive
same,Potency,[2],inactive
CC(C)(C)c1cc(C(C)(C)C)c(NC(=O)c2c[nH]c3ccccc3c2=O)cc1O,Potency,[1],inactive
same,Potency,[4],inactive
same,Potency,[2],inactive
NCCc1c[nH]c2ccc(O)cc12,outcome,[5],inactive
CC(C)Oc1cccc(NC(=O)c2ccccc2C(F)(F)F)c1,Potency,[8],inactive
O=C(Nc1ccccc1-c1ccc(Cl)cc1)c1cccnc1Cl,outcome,[5],inactive
same,outcome,[7],inactive
Oc1ccc2c3c1O[C@H]1c4[nH]c5c(c4C[C@@]4(O)[C@@H](C2)N(CC2CC2)CC[C@]314)C[C@@]1(O)[C@H]2Cc3ccc(O)c4c3[C@@]1(CCN2CC1CC1)[C@H]5O4,outcome,[5],inactive
same,outcome,[7],inactive
Nc1ccc(Cl)cc1,outcome,[5],inactive
same,outcome,[7],inactive
CCCCCCCCCC(CC)c1ccc(S(=O)(=O)O)cc1 (stereo unspecified),outcome,[5],inactive
same,outcome,[7],inactive
Nc1ccc(Cl)cc1N,outcome,[5],inactive
same,outcome,[7],inactive
CCO/N=C(\CC)C1=C(O)CC(c2c(C)cc(C)cc2C)CC1=O (stereo unspecified),outcome,[5],inactive
same,outcome,[7],inactive
